The full ranking holds about 110,000 compounds; the median of “z-score” is about -0.1, and the highest 2% start at about 2. The full list was thinned out, with the highest values kept by preference. The source made the active and inactive calls.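 How the source made its calls: active means z-score in the third read window above 3 or below -3; inactive means the rest.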
Each molecule was assayed against Metabotropic glutamate receptor 8 (Rattus norvegicus) (UniProt P70579) (assay: rat mGluR8 modulators via GIRK flux, primary screen, cell-based, thallium flux, HTS (AID 488969)). Conditions: HEK293 rat mGluR8, GIRK (G protein-gated inwardly rectifying potassium channel) thallium flux, FluoZin2; at 10 µM; stronger effect = higher value; submaximal glutamate (EC20) added with thallium.
Metabotropic glutamate receptor 8 (Rattus norvegicus), sequence (P70579 whole entry, looked up): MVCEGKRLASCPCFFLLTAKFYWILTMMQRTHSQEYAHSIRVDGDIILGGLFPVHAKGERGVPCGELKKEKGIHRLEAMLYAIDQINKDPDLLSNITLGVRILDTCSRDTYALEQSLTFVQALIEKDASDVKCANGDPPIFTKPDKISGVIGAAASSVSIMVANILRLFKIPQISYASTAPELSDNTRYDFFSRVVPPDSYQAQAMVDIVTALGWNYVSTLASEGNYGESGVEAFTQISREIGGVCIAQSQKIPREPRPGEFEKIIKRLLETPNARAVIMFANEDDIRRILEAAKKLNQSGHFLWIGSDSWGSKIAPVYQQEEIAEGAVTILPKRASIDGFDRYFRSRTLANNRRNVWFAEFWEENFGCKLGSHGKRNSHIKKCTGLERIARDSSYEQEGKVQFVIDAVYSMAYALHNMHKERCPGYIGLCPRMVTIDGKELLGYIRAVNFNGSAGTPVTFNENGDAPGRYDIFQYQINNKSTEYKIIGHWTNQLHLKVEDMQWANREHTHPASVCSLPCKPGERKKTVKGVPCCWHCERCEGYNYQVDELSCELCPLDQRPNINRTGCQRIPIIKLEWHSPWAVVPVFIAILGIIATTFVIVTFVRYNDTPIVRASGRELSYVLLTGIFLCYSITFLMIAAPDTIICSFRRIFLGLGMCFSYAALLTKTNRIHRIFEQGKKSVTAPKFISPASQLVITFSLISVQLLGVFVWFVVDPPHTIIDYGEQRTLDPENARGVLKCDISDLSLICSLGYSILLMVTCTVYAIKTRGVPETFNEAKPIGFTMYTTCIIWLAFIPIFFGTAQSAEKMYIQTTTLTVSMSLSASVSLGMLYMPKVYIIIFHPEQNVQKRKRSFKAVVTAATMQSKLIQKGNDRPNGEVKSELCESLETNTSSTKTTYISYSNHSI
Work on `O=C(Cc1ccc([N+](=O)[O-])cc1)Nc1nnc(C2CC2)s1` yielded a z-score of 1.17.
`CC1CN=C(N(C(=O)Nc2ccccc2)c2ccc(S(=O)(=O)N3CCOCC3)cc2)S1` (configuration not stated) was tested, and the z-score was 0.945.
With `COc1ccc2c(=O)c3c(=O)n(Cc4ccco4)c(-c4ccco4)nc3oc2c1` the z-score was -0.397.
Work on `CCOC(=O)Cc1csc(NC(=O)c2ccncc2)n1` yielded a z-score of -0.235.
In the case of `CCOc1cc(C)c(S(=O)(=O)Nc2ccc(F)cc2)cc1C`, the z-score is reported as 0.564.
For `S=C1CCSc2ccc(Cl)cc2N1`, the z-score was 9.14 (active).
`COc1ccccc1OCC(O)Cn1c(=N)n(CCN2CCCCC2)c2ccccc21` (configuration not stated) showed a z-score of -0.0021.
For `COC(=O)c1cc(=O)n(CCc2ccc(OC)c(OC)c2)c(=Nc2ccc(F)c(Cl)c2)s1`, the z-score was 0.363.
`CCc1ccc(C(=O)N2CCCC2)s1` showed a z-score of 0.0133.
In the case of `O=C(Cn1nnc(-c2ccccc2)n1)NCc1ccco1`, the z-score is reported as 0.185.
`CC(C)COP(=O)(c1ccc(N(C)C)cc1)C(O)c1ccncc1` (configuration not stated) was tested, and the z-score was -0.817.
`COC(=O)c1ccc(NC(=S)NC2CCCCC2)cc1` showed a z-score of 0.1.
With `CC1(c2ccccc2)CC(C)(C)N2C(=O)/C(=C3\SC(=S)NC3=O)c3cccc1c32` (configuration not stated) the z-score was 5.26 (active).
With `CC(=O)c1c(C)[nH]c(C(=O)CSc2nnc(-c3ccccc3)o2)c1C` the z-score was -0.229.
`CCC(C)(C)NC(=O)C(c1ccc(F)cc1)N(Cc1ccco1)C(=O)c1cnccn1` (configuration not stated) was tested, and the z-score was 3.05 (active).
For `COc1ccc(C(=O)NN2C(=O)C3CCC(C)(C2=O)C3(C)C)cc1` (configuration not stated), the z-score was -0.0665.
`CC(=O)N(c1nc(CCl)cs1)c1c(C)cc(C)cc1C` showed a z-score of 1.43.
For `Cc1nc(SCC(=O)N2CC(=O)Nc3ccccc32)c2c(C)c(C)sc2n1`, the z-score was -0.286.
In the case of `Cc1sc(NC(=O)c2sc3nc4c(C)cccc4cc3c2N)c(C#N)c1C`, the z-score is reported as 2.37.
In the case of `CCOC(=O)C1=C(C)NC2=C(C(=O)CC(c3ccc(OC)c(OC)c3)C2)C1c1ccc(C)o1` (configuration not stated), the z-score is reported as 4.89 (active).
In the case of `CCOC(=O)c1nn(-c2ccc(C)c(C)c2)c(=O)c2c(N)scc12`, the z-score is reported as -0.137.
`CN1/C(=C\C(=S)NC(=O)c2ccccc2Cl)C(C)(C)c2ccccc21` showed a z-score of 0.0507.
Work on `CCCc1cc(-c2nc(-c3ccc(Br)cc3)cs2)ccn1` yielded a z-score of 0.0465.
`COc1ccc(-n2cc(-c3ccccc3)[nH]c2=S)cc1` was tested, and the z-score was 11.4 (active).
Work on `CCOC(=O)N1CCC(N2C(=O)c3ccc(C(=O)NCc4ccco4)cc3C2=O)CC1` yielded a z-score of -0.36.
In the case of `CCc1nc(SCC(=O)Nc2c(C)n(C)n(-c3ccccc3)c2=O)n[nH]1`, the z-score is reported as -0.584.
`CC(=O)NC(c1cccs1)c1cc([N+](=O)[O-])c2cccnc2c1O` (configuration not stated) was tested, and the z-score was -1.44.
Molecule `CCc1cc(-c2n[nH]c(=S)n2CC(C)C)cs1` has a z-score of 1.12.
`Cc1cccc2cc(CN(Cc3cccs3)C(=S)NCC3CCCO3)c(=O)[nH]c12` (configuration not stated) gave a z-score of -0.229.
In the case of `Cc1ccc(/C([O-])=C(/C(=S)NCc2ccco2)[n+]2ccccc2)cc1`, the z-score is reported as -0.112.
`O=C(COc1ccccc1)Nc1nc(-c2cccs2)cs1` was tested, and the z-score was 2.15.
Work on `COc1ccc(CNC(=O)c2cnc3n(c2=O)CCS3)cc1` yielded a z-score of -0.183.
In the case of `Cc1cccc(Oc2cc(NC(=O)c3ccccc3)cc([N+](=O)[O-])c2)c1`, the z-score is reported as -0.382.
`O=C(NC1CCCc2ccccc21)c1cccc(S(=O)(=O)N2CCN(c3ccccc3)CC2)c1` (configuration not stated) gave a z-score of 2.28.
Molecule `CCOc1ccc(NC(=O)Cn2nnc(-c3ccccc3NC(=O)c3cccs3)n2)cc1` has a z-score of -0.124.
Work on `Cc1cc(-n2ccc(=O)[nH]c2=O)nc(-c2ccccc2)n1` yielded a z-score of -0.208.
`O=S(=O)(c1ccc(Oc2ccc(Cl)cc2)c(S(=O)(=O)N2CCCCC2)c1)N1CCCCC1` was tested, and the z-score was -0.278.
Work on `CCCCOc1ccc(-c2nc(/C=N/c3nccs3)c(O)o2)cc1` yielded a z-score of 2.84.
Work on `O=C(COc1ccc(Br)cc1Cl)NC(=S)N1CCc2ccccc21` yielded a z-score of 2.28.
`N/C(COc1cccc(C(F)(F)F)c1)=N\NC(=O)c1cccnc1Oc1ccccc1` was tested, and the z-score was -0.285.
For `Fc1ccc(CNC(=S)Nc2ccc(Cl)cc2Cl)cc1`, the z-score was 0.134.
With `CCN(CC)CCCn1c(=S)[nH]c2cc(C(=O)OC)ccc2c1=O` the z-score was 0.199.
With `CC(C)(C)C(C(Oc1ccc(Cl)cc1)n1cncn1)n1nnnc1C(c1cccc(Cl)c1)N1CCCCC1` (configuration not stated) the z-score was 0.12.
Work on `Cc1nn(-c2ccc(F)cc2)c(Cl)c1/C=N/NC(=O)c1cccc(S(=O)(=O)N2CCCC2)c1` yielded a z-score of -0.115.
With `O=C(CSC1=Nc2ccccc2C2=NC(CC(=O)NCc3ccco3)C(=O)N12)NCC1CCCO1` (configuration not stated) the z-score was -0.919.
`COc1ccc(NS(=O)(=O)c2cc(NC(=O)c3ccc(C)o3)ccc2N2CCCCC2)cc1` gave a z-score of -0.024.
Work on `Cc1ccc(S(=O)(=O)N2CCN(C3CC(=O)N(Cc4ccccc4)C3=O)CC2)cc1C` (configuration not stated) yielded a z-score of -0.767.
`CC/C(C)=N/NC(=S)NCc1ccco1` showed a z-score of 0.0671.
Work on `COc1ccc(C(=O)Oc2ccc(/C=N/NC(=O)Cc3ccc([N+](=O)[O-])cc3)cc2)cc1` yielded a z-score of 0.194.
Molecule `O=C(CSc1ccc(-c2ccccc2)nn1)c1ccccc1` has a z-score of 0.0905.
With `CCC(=O)Nc1nnc(SCc2ccc(F)cc2)s1` the z-score was -0.00764.
In the case of `COC(=O)C(NC(=O)COc1ccccc1)(Nc1nc2c(s1)CCCC2)C(F)(F)F` (configuration not stated), the z-score is reported as 2.96.
In the case of `Cc1ccc2nc(SCC(=O)NC3CCCc4ccccc43)[nH]c2c1` (configuration not stated), the z-score is reported as 0.164.
For `C=CCNC(=O)C1CC(=O)N(c2ccc(OCC(=O)Nc3ccccc3)cc2)C1` (configuration not stated), the z-score was 4.85 (active).
`O=C(NCc1ccco1)c1sc(=S)n2c1[nH]c(=O)c1ccccc12` showed a z-score of 2.75.
Molecule `Cc1c(C#N)c2ncn(Cc3ccccc3)c(=O)c2n1-c1ccccc1` has a z-score of -0.85.
In the case of `CCn1cc(C(=O)O)c(=O)c2cc(F)c(N3CCN(S(=O)(=O)c4ccc(Br)cc4)CC3)cc21`, the z-score is reported as -0.406.
Molecule `Cc1ccc(C)c(OCC(=O)N/N=C/c2c(C)nn(-c3ccccc3)c2Cl)c1` has a z-score of 2.98.
For `Cc1cc2[nH]c(=S)[nH]c2cc1C`, the z-score was 0.151.
Molecule `O=C(CSc1nc2ccsc2c(=O)n1NC(=O)c1ccccc1)Nc1nccs1` has a z-score of -0.202.
Molecule `CC(NC(=O)Cc1ccc(-c2ccccc2)cc1)c1ccccc1` (configuration not stated) has a z-score of -0.225.
`Cc1cccc(NC(=O)c2sc(NC(=O)COc3ccccc3)c(C#N)c2C)c1C` gave a z-score of -0.152.
`S=c1nc2ccccc2c2nc(-c3ccccc3)[nH]n12` showed a z-score of 2.81.
Work on `Clc1cccc2c1Sc1ccccc1CC2N1CCNCC1` (configuration not stated) yielded a z-score of 0.386.
With `O=C(CSc1nc2cc(C(F)(F)F)ccc2n1Cc1ccccc1)NC1CCS(=O)(=O)C1` (configuration not stated) the z-score was -0.137.
`CCN(CC)C(=O)c1cnn(-c2ccccc2)c1NC(=O)c1cccs1` gave a z-score of -0.27.
For `COc1cc(CCN2C(=O)c3cccc4cccc(c34)C2=O)c(S(=O)(=O)N2CCCCCC2)cc1OC`, the z-score was -0.297.
Molecule `CCc1ccc2[nH]c(=O)c(CN(CCN(C)C)C(=O)Nc3ccccc3)cc2c1` has a z-score of -0.0486.
`Cc1cc(C(=O)COC(=O)Cc2n[nH]c(=O)c3ccccc23)c(C)n1-c1ccc2c(c1)OCCO2` was tested, and the z-score was -0.104.
`c1ccc2c(Nc3nnc(-c4ccncc4)s3)cccc2c1` was tested, and the z-score was 4.07 (active).
Work on `CCNC(=S)NNC(=O)c1cc(-c2cccc(C)c2)nc2ccccc12` yielded a z-score of 0.214.
Work on `COc1ccc2nc(NC(=O)CN(c3ccc(C)cc3)S(=O)(=O)c3c(C)nn(C)c3C)sc2c1` yielded a z-score of 0.03.
`C#CCN(C)CC/C=C1\c2ccccc2CSc2ccccc21` was tested, and the z-score was 1.63.
`O=C1/C(=C/c2ccc(F)cc2)SC(=S)N1Nc1ncc(C(F)(F)F)cc1Cl` gave a z-score of 0.426.
In the case of `O=C(/C=C/c1ccccc1)C1C(=O)c2ccccc2C1=O`, the z-score is reported as 4.21 (active).
Molecule `O=c1cc(CN2CCN(CCO)CC2)c2cc3c(cc2o1)CCC3` has a z-score of 0.804.
With `Cc1c(C(N)=O)sc2ncn(CC(=O)OC(C)C)c(=O)c12` the z-score was 0.619.
`O=C(Nc1cc(Cl)cc(Cl)c1)C1CCC(=O)N1Cc1ccccc1Cl` (configuration not stated) showed a z-score of -0.359.
`CN(C(=S)NC(=O)c1ccccc1Br)C1CCCCC1` was tested, and the z-score was 3.51 (active).
`N#Cc1cnc(SCC(=O)c2ccccc2)nc1N` showed a z-score of 0.0176.
Molecule `CC(=O)c1ccc(OCC(O)CN2C(C)(C)CC(O)CC2(C)C)cc1` (configuration not stated) has a z-score of -0.153.
Work on `CC1CN(c2c3c(nc4ncnn24)CCCC3)CC(C)O1` (configuration not stated) yielded a z-score of -0.374.
`Cc1cccc(C)c1N1CCc2cn[nH]c21` was tested, and the z-score was -0.273.
Work on `COc1ccc(NC(=O)/C(=C/c2ccc3c(c2)OCO3)NC(C)=O)cc1` yielded a z-score of -0.031.
For `CCn1c(NC(=O)C2CCCCC2)nc2ccccc21`, the z-score was 0.0465.
`O=C(Nc1ccccc1Oc1ccccc1)c1ccccc1F` showed a z-score of -0.161.
For `CC(C)(C)c1nnc(N/N=C/c2ccccc2)n(N)c1=O`, the z-score was 2.74.
`O=C1NCCN1C(=O)c1ccccc1F` showed a z-score of 0.555.
With `Cc1ccc(C)c(Nc2nc3nonc3nc2N2CCOCC2)c1` the z-score was 0.382.
For `S=C(NN=C(C1CC1)C1CC1)Nc1ccccc1`, the z-score was 4.43 (active).
In the case of `S=C(NCCc1ccccc1)Nc1ccc(Br)cc1`, the z-score is reported as 0.268.
Molecule `CC(C)c1ccc(-c2noc(C3CCCN(C(=O)c4ccc(F)cc4F)C3)n2)cc1` (configuration not stated) has a z-score of -0.983.
`O=C(CCSCc1ccc(Cl)cc1)NCCC1=CCCCC1` showed a z-score of -0.242.
For `Cc1cc(C(=O)Nc2sc3c(c2C#N)CCC3)no1`, the z-score was -0.0664.
For `Cc1cccc(NC(=O)CN2C(=O)S/C(=C\c3cc(C)n(C)c3C)C2=O)c1`, the z-score was 0.326.
In the case of `CN=c1scc(-c2cccs2)n1/N=C/c1ccc(O)c(O)c1O`, the z-score is reported as 3.01 (active).
`O=C(CSc1nnc(-c2cccc(Cl)c2)o1)Nc1ccc2c(c1)OCCO2` showed a z-score of -0.0175.
Molecule `FC(F)(F)c1nnc2ccc(N3CCCC3)nn12` has a z-score of -0.343.
Work on `CCOc1ccccc1C(=O)N(Cc1ccccc1)Cc1cc2cc3c(cc2[nH]c1=O)OCCO3` yielded a z-score of 0.283.
`Nc1nc(CN2CCC(Cc3ccccc3)CC2)nc(Nc2ccccc2)n1` gave a z-score of 2.39.
`CCS(=O)(=O)N1CCN(c2ccc(Cl)cc2[N+](=O)[O-])CC1` gave a z-score of 0.325.
Work on `O=C(NC(=S)Nn1cnc2c(cnn2-c2ccccc2)c1=O)c1ccc(Cl)cc1` yielded a z-score of 0.0584.
For `O=C(NCC1CCCO1)C(c1cccs1)N(Cc1cccs1)C(=O)Cn1nnc(-c2cccs2)n1` (configuration not stated), the z-score was -0.109.
`COC(=O)c1ccc(C(=O)OC)c(NC(=O)CCc2ccc(C)o2)c1` gave a z-score of -0.67.
`Cc1ccc(C(=O)NC(=S)Nc2ccc(S(=O)(=O)N(C)c3ccccc3)cc2)cc1` gave a z-score of 0.95.
In the case of `COCCNC(=O)c1ccc(-n2c(SCc3cc(F)ccc3F)nc3ccccc3c2=O)cc1`, the z-score is reported as -0.0902.
`COc1ccc2c(c1)C(NC(=O)C(F)(F)F)CC2=O` (configuration not stated) was tested, and the z-score was 0.142.
With `O=C(Nc1nc(=O)c2ccccc2s1)c1ccccc1` the z-score was 14.9 (active).
`CCOC(=O)c1c(C)nc2c(c1-c1ccc(Cl)cc1)C(=O)CC(C)(C)C2` was tested, and the z-score was -1.24.
With `Cc1cc(/C=C2\C(=N)N3C(SCc4ccccc4)=NSC3=NC2=O)c(C)n1Cc1ccccc1` the z-score was 0.143.
Molecule `CCOC(=O)c1ccccc1NC1c2ccccc2C(=O)N1C1CCN(C(=O)OCC)CC1` (configuration not stated) has a z-score of -0.69.
In the case of `CCOC(=O)c1c(NC(=O)OC)sc2c1CCC2`, the z-score is reported as 0.00121.
